In all, about 200,000 compounds went through this assay and about 18,000 (9%) were called active. Rule as the data show it: active = inhibition above about 50%; inactive = the rest. Many of the other results were omitted from the sample, so actives are more common in it than they were.
experiment: antileishmanial activity against promastigotes – primary screen (AID 1063); conditions: Leishmania major promastigotes, resazurin fluorescence viability; at 10 µM; active compounds read high;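 also: promastigotes grown with compound for 44 hours at 28 °C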

SMILES	inhibition
O=C(NNc1cc(Cl)ccc1Cl)c1cccnc1Cl	-4.41% (inactive)
CNCC(O)CN1CCN(c2ccccc2OC)CC1 (stereo not drawn)	-6.68% (inactive)
CC(=O)Nc1ccc(-c2csc(NC(=O)Nc3ccccc3)n2)cc1	58.2% (active)
COC(=O)c1nc2ccccc2s1	-8.95% (inactive)
CCc1ccc(-n2c(SCc3cc(=O)n4cc(Br)ccc4n3)nc3[nH]ncc3c2=O)cc1	56.9% (active)
Cc1ccc(SCCC(=O)Nc2cc(C)on2)cc1	-6.06% (inactive)
CC(C)(C)NC(=O)CN1CCC(NC(=O)C23CC4CC(CC(C4)C2)C3)CC1	3.92% (inactive)
CC(=O)N(CN1C(=O)C2C3C=CC(C3)C2C1=O)c1cccc(Cl)c1 (stereo not drawn)	-6.29% (inactive)
COc1cc(CN2CCNC(=O)C2CC(=O)NCCc2ncccc2C)cc(OC)c1 (stereo not drawn)	-4.29% (inactive)
CN(CC(=O)NC1CCCC1)S(=O)(=O)c1cnc[nH]1	-0.93% (inactive)
Cn1c(=O)c2c(nc(CN3CCOCC3)n2Cc2ccccc2)n(C)c1=O	-4.56% (inactive)
O=C(Nc1cn(-c2ccccc2)nc1-c1ccccc1)c1ccccc1	82.8% (active)
CCOc1ccccc1C(=O)NC1CC2CCCC(C1)N2Cc1ccccc1 (stereo not drawn)	16% (inactive)
O=C(N/N=C/c1ccc(OCC2COCCO2)cc1)c1ccc(Br)cc1 (stereo not drawn)	40.5% (inactive)
Cc1ccc2nc(-c3ccc(SCC(=O)Nc4cc(C)on4)nc3)[nH]c2c1	64.8% (active)
CC(=O)NC1=NN(C(C)=O)C(C)(CCS(=O)(=O)c2ccc(Cl)c(Cl)c2)S1 (stereo not drawn)	-0.49% (inactive)
CC(C)C(=O)OCC(=O)Nc1ccc2c(c1)CCC2	-3.35% (inactive)
CC1CCN(c2ccc(C(=O)NCc3ccc4c(c3)OCO4)cc2[N+](=O)[O-])CC1	1.95% (inactive)
O=C(Nc1ccc(N2CCN(C(=O)c3cccs3)CC2)cc1)c1cccnc1Cl	16.4% (inactive)
CC(C)C(=O)Nc1ccc2oc(=O)ccc2c1	2.46% (inactive)
Cc1ccc(C(=O)NCCNC(=O)c2ccccc2)cc1	30.8% (inactive)
O=C(CNC1CCCCC1)NCC1(c2ccccc2)CCCC1	19.4% (inactive)
COc1cc(OC)c(C2=NOC(C(=O)Nc3c(C)n(C)n(-c4ccccc4)c3=O)C2)cc1Cl (stereo not drawn)	-5.3% (inactive)
O=C(C1CCN(S(=O)(=O)Cc2ccccc2)CC1)N1CCCc2ccccc21	24.6% (inactive)

SMILES	inhibition
O=Cc1ccc(Oc2cccc(C(F)(F)F)c2)nc1	6.6% (inactive)
CCOC(=O)c1oc2c(CN3CCN(C)CC3)c(O)ccc2c(=O)c1-c1ccc(Br)cc1	23.6% (inactive)
CN(c1ccc(OCC(=O)OCC(=O)Nc2cccc([N+](=O)[O-])c2)cc1)S(=O)(=O)c1ccc(F)cc1	-5.95% (inactive)
CC(C)OC(=O)CN1C(=O)c2ccccc2C1=O	14.7% (inactive)
N#Cc1ccc(-c2ccc(F)cc2)nc1Sc1ccccc1	-13% (inactive)
COc1ccc(CCNC(=O)CSc2nnc3ccc(-c4ccncc4)nn23)cc1	-2.23% (inactive)
COC(=O)c1cccnc1NC(=S)NC(C)C	-3.71% (inactive)
CCn1c(SCC(=O)NCc2ccco2)nnc1-c1ccc(N)cc1	-3.78% (inactive)
CSc1ccccc1NC(=O)CN(C)CC(=O)Nc1cccc(Br)c1	18.6% (inactive)
COc1ccccc1C(=O)C(O)c1ccccc1OC (stereo not drawn)	1.96% (inactive)
CSc1ccc(/C=N/N2CCN(Cc3ccccc3Cl)CC2)cc1	-7.46% (inactive)
CC(=O)NC1C(Oc2ccc(C=O)cc2)OC(COC(C)=O)C(OC(C)=O)C1OC(C)=O (stereo not drawn)	-1.48% (inactive)
COc1ccc(NC(=O)/C(C#N)=C\c2cc(OC)c(OCc3ccc(C(=O)O)cc3)cc2Br)cc1	4.82% (inactive)
O=C(O)c1ccccc1-c1ccccc1C(=O)NCc1cccnc1	-6.64% (inactive)
N=c1c2c3c(sc2ncn1CCCN1CCOCC1)CCCCC3	90.5% (active)
COc1ccc(-n2cnc3cc(C(=O)NC4CCCC4)ccc32)cc1	1.49% (inactive)
COc1ccccc1-n1c(=S)[nH]c2c(sc(=S)n2-c2ccc(C)cc2C)c1=O	-6.57% (inactive)
COC(C(=O)Nc1ccc(S(=O)(=O)Nc2ccc(C)c(C)c2)cc1)c1ccccc1 (stereo not drawn)	56.7% (active)
COc1ccc(/C=C/C(=O)Nc2cccnc2)cc1OC	-4.52% (inactive)
CC(O)CNCCOc1cccc(Oc2ccccc2)c1 (stereo not drawn)	95.9% (active)
O=C(NNS(=O)(=O)c1ccc(F)cc1)c1cnccn1	-7.62% (inactive)
CCOc1ccc(N2C(=O)Nc3ccccc3C2(O)C(=O)NCc2ccco2)cc1 (stereo not drawn)	-6.71% (inactive)
C/C(=N/OC(=O)c1c(-c2c(F)cccc2Cl)noc1C)c1cnccn1	0.04% (inactive)
CCN(CCn1cccn1)Cc1nc(-c2ccc(C(=O)OC)cc2)no1	5.81% (inactive)

SMILES	inhibition
C/C(CC(=O)N1CCN(C=O)CC1)=N\NC(=O)c1ccc(Br)cc1	-4.54% (inactive)
CCOC(=O)C(CC)/C(C)=N\NC(=O)c1cccc(C)c1 (stereo not drawn)	-5.28% (inactive)
O=C(NCc1cccnc1)c1cccnc1Sc1ccc(Cl)cc1	84.6% (active)
CCCCN(CC)CCCNC(=O)c1ccc(CSc2nc3ccncc3[nH]2)cc1	-5.43% (inactive)
Cc1nn(-c2ccccc2)c(C)c1NC(=O)COc1ccc(Cl)cc1Cl	43.4% (inactive)
O=C(Nc1ccc(N2CCOCC2)cc1)c1ccc(-c2ccccc2[N+](=O)[O-])o1	7.53% (inactive)
COc1ccc(C2Nc3ccccc3C(=O)N2c2ccc(F)cc2)cc1Cn1nnc2ccccc21 (stereo not drawn)	20.3% (inactive)
O=C(Nc1ccc(C(=O)O)cc1)/C(=C/c1ccc([N+](=O)[O-])cc1)NC(=O)c1ccccc1	-2.56% (inactive)
O=[N+]([O-])c1ccccc1NCc1ccc(Cl)cc1	-7.18% (inactive)
Cc1cc(C)nc(N/N=C/c2c(C)oc3ccccc23)n1	3.92% (inactive)
CCOC(=O)Cc1csc(SCc2cc(=O)oc3cc(O)ccc23)n1	-10.2% (inactive)
CN(CC(=O)Nc1ccccc1[N+](=O)[O-])Cc1ccc(Br)cc1	5.69% (inactive)
O=S(=O)(Nc1ccc2cn[nH]c2c1)c1ccccc1	6.15% (inactive)
COc1ccc(C)cc1S(=O)(=O)N(CC(=O)Nc1cccc([N+](=O)[O-])c1)c1ccc(C)cc1	30.9% (inactive)
C/C=N/NC(=O)CCCC(=O)N/N=C/C	13.8% (inactive)
Cc1c(CCOC(=O)CC23CC4CC(CC(C)(C4)C2)C3)sc[n+]1Cc1ccc([N+](=O)[O-])cc1	87.9% (active)
Fc1cccc2ncnc(OCc3ccccc3)c12	-9.83% (inactive)
CCOCCCNC(=O)C(NC(=O)c1ccccc1O)c1ccccc1 (stereo not drawn)	-1.57% (inactive)
CCc1nc2ccccc2c(C(=O)OC2CCCCC2=O)c1C (stereo not drawn)	7.85% (inactive)
Cc1ccccc1C(=O)Nc1ccc(N2CCCCCC2)cc1	89.4% (active)
OC(CNCC1CCCO1)Cn1c2ccc(Br)cc2c2cc(Br)ccc21 (stereo not drawn)	101% (active)
CC(CC(=O)O)C(=O)c1ccc(Cl)c([N+](=O)[O-])c1 (stereo not drawn)	-1.01% (inactive)
CC(C)CCNC(=O)c1cccnc1Sc1ccccc1	32.8% (inactive)
Cc1c(CCO)sc[n+]1CC(=O)OC12CC3CC(CC(C3)C1)C2	30.7% (inactive)

SMILES	inhibition
O=C(Nc1nnc(-c2ccco2)o1)c1ccc(S(=O)(=O)N2CCOCC2)cc1	3.15% (inactive)
CN(c1ccccc1)S(=O)(=O)c1ccc(Cl)c(C(=O)OCC(=O)N2CCOCC2)c1	1.28% (inactive)
CCN(CC(=O)NCc1cccs1)C(=O)c1ccccc1F	35% (inactive)
COc1ccc(C(C(O)C(=O)c2c[nH]c3ccccc23)N2CCN(c3ccccc3)CC2)cc1 (stereo not drawn)	60.7% (active)
CC(=O)C1=C(C)NC(C)=C(C(C)=O)C1c1cn(-c2ccccc2)nc1-c1cccs1	79.7% (active)
COCCn1c(SCC(=O)Nc2ccc3c(c2)CCC3)nc2ccccc2c1=O	59.6% (active)
CC(C)CNC(=O)C(=O)NCc1ccccc1	-6.83% (inactive)
O=C(O)c1n[nH]nc1-c1ccccc1	-4.14% (inactive)
COc1cccc(NC(=O)CN(C)CC(=O)Nc2ccc3c(c2)CCC3)c1	2.96% (inactive)
Cc1nnc(SCCCCSc2nnc(C)c(=O)[nH]2)[nH]c1=O	-5.64% (inactive)
O=C(COC(=O)c1ccccc1)Nc1cccc(S(=O)(=O)N2CCOCC2)c1	-3.29% (inactive)
CC1CCCCC1NC(=O)/C(C#N)=C/C=C/c1ccccc1[N+](=O)[O-] (stereo not drawn)	69% (active)
COc1ccc(OC)c(NC(=O)CN(Cc2ccc(Cl)cc2)S(C)(=O)=O)c1	90.1% (active)
CCN(C(=O)CN1CCN(Cc2ccccc2)CC1)c1c(N)n(Cc2ccccc2)c(=O)[nH]c1=O	-0.59% (inactive)
CC1=C/C(=N\OS(=O)(=O)c2ccccc2)C=CC1=O	100% (active)
COc1cccc(-n2c(=S)[nH]c3c(oc4ccccc43)c2=O)c1	-1.14% (inactive)
OC1CSc2nc3ccccc3n2C1 (stereo not drawn)	0.82% (inactive)
O=S(=O)(c1ccc(OCC(O)CN2CCN(c3ccccc3Cl)CC2)cc1)N1CCOCC1 (stereo not drawn)	68.2% (active)
COCCCNC(=O)CNC(=S)N(Cc1cc(OC)c(OC)c(OC)c1)C1CCCC1	-3.29% (inactive)
COc1ccc(CNC2CCCCC2)cc1	72.3% (active)
CCn1c(=N)c(C(=O)NCCCOC)cc2c(=O)n3cccc(C)c3nc21	28.4% (inactive)
